Data as given in ChEMBL document CHEMBL1961873, “Compounds: GSK PKIS; Assays: Nanosyn kinase panel” (2012).
“And” between values parts separate entries of the source, which are not always exact repeats. Equal entries are not always repeated.

Columns and labels:
[1] = target: Serine/threonine-protein kinase 26 (Homo sapiens) (UniProt Q9P289); settings: at 1 µM;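 also: mean inhibition of MST4 kinase activity, reported from the GSK PKIS inhibitor-set screening panel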
[2] = target: Serine/threonine-protein kinase PAK 1 (Homo sapiens) (UniProt Q13153); settings: at 0.1 µM
Sequence of Serine/threonine-protein kinase PAK 1 (Homo sapiens) (Q13153 whole entry): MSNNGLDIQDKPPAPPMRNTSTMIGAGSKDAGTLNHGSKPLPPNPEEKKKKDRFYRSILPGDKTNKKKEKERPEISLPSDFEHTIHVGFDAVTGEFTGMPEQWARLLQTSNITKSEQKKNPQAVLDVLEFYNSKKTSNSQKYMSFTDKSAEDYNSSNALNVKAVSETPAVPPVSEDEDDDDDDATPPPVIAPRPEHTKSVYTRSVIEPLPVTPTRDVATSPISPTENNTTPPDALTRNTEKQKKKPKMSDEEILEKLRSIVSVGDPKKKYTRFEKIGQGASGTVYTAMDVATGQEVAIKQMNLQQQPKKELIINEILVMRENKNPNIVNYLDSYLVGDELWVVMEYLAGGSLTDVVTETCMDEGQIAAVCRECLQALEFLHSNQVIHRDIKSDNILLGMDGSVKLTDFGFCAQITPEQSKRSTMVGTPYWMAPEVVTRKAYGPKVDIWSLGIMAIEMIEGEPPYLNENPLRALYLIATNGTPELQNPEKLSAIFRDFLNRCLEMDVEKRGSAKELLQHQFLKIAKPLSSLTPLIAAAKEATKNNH

[3] = target: Serine/threonine-protein kinase PAK 1 (Homo sapiens) (UniProt Q13153); settings: at 1 µM
[4] = target: Serine/threonine-protein kinase PAK 2 (Homo sapiens) (UniProt Q13177); settings: at 0.1 µM
Sequence of Serine/threonine-protein kinase PAK 2 (Homo sapiens) (Q13177 whole entry): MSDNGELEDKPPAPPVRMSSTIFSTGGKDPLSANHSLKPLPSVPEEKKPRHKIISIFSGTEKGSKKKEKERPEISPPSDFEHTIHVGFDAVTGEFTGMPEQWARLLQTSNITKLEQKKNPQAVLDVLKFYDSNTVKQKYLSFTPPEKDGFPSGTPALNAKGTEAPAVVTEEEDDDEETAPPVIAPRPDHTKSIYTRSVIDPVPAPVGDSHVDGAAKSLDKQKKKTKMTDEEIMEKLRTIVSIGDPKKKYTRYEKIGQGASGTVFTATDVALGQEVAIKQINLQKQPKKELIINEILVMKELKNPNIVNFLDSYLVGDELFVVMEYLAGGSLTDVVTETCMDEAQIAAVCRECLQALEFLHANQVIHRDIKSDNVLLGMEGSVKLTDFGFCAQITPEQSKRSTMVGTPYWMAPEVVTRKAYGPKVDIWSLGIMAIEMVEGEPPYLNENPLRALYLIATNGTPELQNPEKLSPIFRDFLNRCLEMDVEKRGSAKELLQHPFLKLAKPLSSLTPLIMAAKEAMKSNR

[5] = target: Serine/threonine-protein kinase PAK 2 (Homo sapiens) (UniProt Q13177); settings: at 1 µM
[6] = target: Serine/threonine-protein kinase PAK 3 (Homo sapiens) (UniProt O75914); settings: at 0.1 µM
Sequence of Serine/threonine-protein kinase PAK 3 (Homo sapiens) (O75914 whole entry, looked up): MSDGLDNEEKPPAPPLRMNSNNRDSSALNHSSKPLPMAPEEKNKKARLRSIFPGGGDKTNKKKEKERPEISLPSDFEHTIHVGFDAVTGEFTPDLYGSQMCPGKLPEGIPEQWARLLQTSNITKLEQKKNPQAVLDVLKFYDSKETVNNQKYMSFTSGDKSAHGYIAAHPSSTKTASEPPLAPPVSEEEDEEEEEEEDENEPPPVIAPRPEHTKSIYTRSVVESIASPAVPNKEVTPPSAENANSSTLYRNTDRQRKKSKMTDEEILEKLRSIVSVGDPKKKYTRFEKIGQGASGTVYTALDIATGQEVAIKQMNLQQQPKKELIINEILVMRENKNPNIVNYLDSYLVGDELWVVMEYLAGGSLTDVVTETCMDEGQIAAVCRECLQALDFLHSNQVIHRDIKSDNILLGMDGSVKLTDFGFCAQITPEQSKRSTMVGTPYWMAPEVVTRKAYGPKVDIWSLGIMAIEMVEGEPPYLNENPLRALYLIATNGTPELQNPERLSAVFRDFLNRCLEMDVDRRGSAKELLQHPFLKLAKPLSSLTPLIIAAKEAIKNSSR

[7] = target: Serine/threonine-protein kinase PAK 3 (Homo sapiens) (UniProt O75914); settings: at 1 µM
[8] = target: Serine/threonine-protein kinase PAK 5 (Homo sapiens) (UniProt Q9P286); settings: at 0.1 µM
Sequence of Serine/threonine-protein kinase PAK 5 (Homo sapiens) (Q9P286 whole entry, looked up): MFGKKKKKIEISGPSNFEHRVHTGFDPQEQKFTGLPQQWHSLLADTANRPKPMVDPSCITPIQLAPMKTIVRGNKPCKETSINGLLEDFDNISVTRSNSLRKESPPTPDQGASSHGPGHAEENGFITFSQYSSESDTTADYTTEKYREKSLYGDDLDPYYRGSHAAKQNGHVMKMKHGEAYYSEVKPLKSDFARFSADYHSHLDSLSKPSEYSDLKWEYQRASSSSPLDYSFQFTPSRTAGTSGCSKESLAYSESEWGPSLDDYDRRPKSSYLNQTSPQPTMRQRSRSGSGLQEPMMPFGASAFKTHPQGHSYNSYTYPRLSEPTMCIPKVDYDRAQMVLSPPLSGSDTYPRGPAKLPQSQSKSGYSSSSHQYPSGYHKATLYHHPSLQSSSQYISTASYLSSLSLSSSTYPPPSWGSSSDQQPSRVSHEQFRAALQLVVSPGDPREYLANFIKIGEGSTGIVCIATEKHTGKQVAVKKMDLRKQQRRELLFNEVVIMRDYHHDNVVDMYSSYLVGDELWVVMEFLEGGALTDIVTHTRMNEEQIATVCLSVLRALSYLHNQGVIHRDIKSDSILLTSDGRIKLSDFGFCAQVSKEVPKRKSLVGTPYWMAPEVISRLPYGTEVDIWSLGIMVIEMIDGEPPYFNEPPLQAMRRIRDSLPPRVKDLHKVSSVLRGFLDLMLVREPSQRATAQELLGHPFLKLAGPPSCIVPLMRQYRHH

[9] = target: Serine/threonine-protein kinase PAK 5 (Homo sapiens) (UniProt Q9P286); settings: at 1 µM
[10] = target: Serine/threonine-protein kinase PAK 6 (Homo sapiens) (UniProt Q9NQU5); settings: at 0.1 µM
Sequence of Serine/threonine-protein kinase PAK 6 (Homo sapiens) (Q9NQU5 whole entry, looked up): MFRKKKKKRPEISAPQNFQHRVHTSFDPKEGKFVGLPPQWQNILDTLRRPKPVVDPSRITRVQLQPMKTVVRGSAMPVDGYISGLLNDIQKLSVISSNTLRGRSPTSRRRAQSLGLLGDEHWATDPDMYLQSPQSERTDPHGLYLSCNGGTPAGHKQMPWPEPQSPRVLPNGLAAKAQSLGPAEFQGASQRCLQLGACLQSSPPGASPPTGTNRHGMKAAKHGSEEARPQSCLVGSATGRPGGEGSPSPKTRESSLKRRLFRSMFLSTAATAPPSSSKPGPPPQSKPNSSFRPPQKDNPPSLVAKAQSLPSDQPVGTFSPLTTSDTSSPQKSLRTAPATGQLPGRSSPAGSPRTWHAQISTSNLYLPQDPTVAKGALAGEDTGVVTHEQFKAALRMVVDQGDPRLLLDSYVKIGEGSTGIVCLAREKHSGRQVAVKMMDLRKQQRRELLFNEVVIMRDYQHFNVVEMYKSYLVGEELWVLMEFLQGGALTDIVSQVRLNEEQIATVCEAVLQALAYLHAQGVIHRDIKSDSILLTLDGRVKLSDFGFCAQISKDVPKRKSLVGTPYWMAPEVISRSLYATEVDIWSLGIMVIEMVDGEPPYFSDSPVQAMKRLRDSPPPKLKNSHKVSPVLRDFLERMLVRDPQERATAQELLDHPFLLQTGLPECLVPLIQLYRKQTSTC

[11] = target: Serine/threonine-protein kinase PAK 6 (Homo sapiens) (UniProt Q9NQU5); settings: at 1 µM
[12] = tested on: Tyrosine-protein kinase ABL1 (Homo sapiens), P00519 [E255K]; settings: at 0.1 µM
[13] = tested on: Tyrosine-protein kinase ABL1 (Homo sapiens), P00519 [E255K]; settings: at 1 µM
[14] = tested on: Tyrosine-protein kinase ABL1 (Homo sapiens), P00519 [H396P]; settings: at 0.1 µM
[15] = tested on: Tyrosine-protein kinase ABL1 (Homo sapiens), P00519 [H396P]; settings: at 1 µM
[16] = tested on: Tyrosine-protein kinase ABL1 (Homo sapiens), P00519 [M351T]; settings: at 0.1 µM
[17] = tested on: Tyrosine-protein kinase ABL1 (Homo sapiens), P00519 [M351T]; settings: at 1 µM
[18] = tested on: Tyrosine-protein kinase ABL1 (Homo sapiens), P00519 [Q252H]; settings: at 0.1 µM
[19] = tested on: Tyrosine-protein kinase ABL1 (Homo sapiens), P00519 [Q252H]; settings: at 1 µM
[20] = tested on: Tyrosine-protein kinase ABL1 (Homo sapiens), P00519 [T315I]; settings: at 0.1 µM

Sequence of Serine/threonine-protein kinase 26 (Homo sapiens) (Q9P289 2-416 limits assumed): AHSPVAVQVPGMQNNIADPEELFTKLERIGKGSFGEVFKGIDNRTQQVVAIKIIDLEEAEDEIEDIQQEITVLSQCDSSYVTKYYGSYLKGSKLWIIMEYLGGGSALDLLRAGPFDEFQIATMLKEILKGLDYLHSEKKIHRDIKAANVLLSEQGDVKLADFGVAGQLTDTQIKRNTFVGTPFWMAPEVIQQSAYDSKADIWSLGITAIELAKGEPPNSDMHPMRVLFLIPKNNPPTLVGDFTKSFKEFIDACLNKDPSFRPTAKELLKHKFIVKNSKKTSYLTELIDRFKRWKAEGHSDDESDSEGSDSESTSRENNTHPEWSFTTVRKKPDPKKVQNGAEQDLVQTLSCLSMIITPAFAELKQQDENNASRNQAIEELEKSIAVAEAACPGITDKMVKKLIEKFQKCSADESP

Structure (SMILES)	inhibition [1]	inhibition [2]	inhibition [3]	inhibition [4]	inhibition [5]	inhibition [6]	inhibition [7]	inhibition [8]	inhibition [9]	inhibition [10]	inhibition [11]	inhibition [12]	inhibition [13]	inhibition [14]	inhibition [15]	inhibition [16]	inhibition [17]	inhibition [18]	inhibition [19]	inhibition [20]
Nc1nonc1-c1nc2cnccc2n1C1CC1	-0.64% and -0.44%	6.95% and 4.45%	7.1% and 6.44%	3.23% and 1.09%	2.18% and 0.82%	4.18% and 2.78%	5.29% and 3.12%	0.47% and 4.24%	1.66% and 0.23%	7.48% and 3.54%	7.32% and -5.94%	2.67% and 0.93%	3.5% and 4.4%	2.21% and 2.04%	0.55% and 1.2%	0.52% and -0.88%	-0.96% and 2.63%	4.06% and 0.83%	3.65% and 2.84%	2.85% and 1.97%
CC1=C(C(=O)Nc2ccc3[nH]ncc3c2)C(c2ccc(F)cc2)N=C(c2ccc(C(F)(F)F)nc2)N1 (stereo not given)	-0.15%	2.26%	3.97%	0.86%	0.19%	1.4%	0.67%	5.14%	-1.73%	8.32%	1.5%	2.72%	3.5%	2.21%	1.95%	1.43%	3.71%	1.86%	3.9%	1.97%
CN(c1ccc(NC(=O)NCCN2CCOCC2)cc1)c1ccnc(Nc2ccc(CS(C)(=O)=O)cc2)n1	0.96%	4.31%	4.43%	2.52%	1.58%	4.14%	3.94%	12.2%	13.5%	3.99%	9.1%	2.54%	14.2%	4.8%	26.3%	3.59%	36.8%	8.57%	39.3%	6.6%
NS(=O)(=O)c1ccc(N/N=C2\C(=O)Nc3cccc(CCc4ccncc4)c32)cc1	9.93%	1.58%	2.13%	0.84%	0.54%	0.06%	0.66%	1.07%	3.39%	-5.12%	-3.63%	-0.21%	3.53%	2.64%	7.39%	3.41%	8.25%	1.54%	7.74%	1.83%
CCN1CCC(C(=O)Nc2n[nH]c3nnc(-c4cccc(F)c4F)cc23)CC1	0.11%	-3.4%	-3.06%	-1.1%	-2.04%	-0.81%	-0.69%	0%	1.08%	-5.45%	-6.98%	-0.54%	0.15%	0.08%	-0.56%	-0.54%	-0.16%	-1.28%	-1.04%	0.53%
COc1cc(N2CCN(C(C)C)CC2)ccc1Nc1nc(Nc2cccc(F)c2C(=O)O)c2cc[nH]c2n1	2.17%	6.19%	5.79%	1.31%	2.49%	4.37%	4.9%	3.7%	4.16%	0.22%	-0.16%	3.61%	5.65%	1.72%	3.69%	1.07%	2.29%	4.74%	5.16%	3.83%
CNC(=O)c1ncccc1Nc1nc(Nc2cc3c(cc2OC)CCCN3C(=O)CN(C)C)nc2[nH]ccc12	-5.28%	7.85%	7.25%	0.92%	1.69%	4.29%	5.27%	5.25%	-0.15%	11.4%	3.38%	2.91%	2.97%	2.6%	2.23%	1.84%	0.31%	3.06%	3.95%	3.72%
COC(=O)Nc1nc2cc(Oc3ccc(NC(=O)Nc4ccccc4)cc3)ccc2[nH]1	0.25%	0.78%	3.46%	1.73%	0.63%	3.68%	4.15%	-3.58%	-3.97%	-4.28%	-2.94%	4.95%	11.4%	14.1%	41%	28.9%	47.8%	22.5%	51.8%	15.9%
Cc1c2ccc(N(C)c3ccnc(Nc4cccc(S(N)(=O)=O)c4)n3)cc2nn1C	-1.81%	7.49%	5.47%	3.47%	3.15%	4.74%	7.28%	1.63%	-1.02%	2.18%	-6.14%	19.6%	67.6%	37.9%	81.6%	39.5%	84.8%	42.9%	83.6%	11.3%
CNC(=O)c1sc(-n2cnc3cc(OC)c(OC)cc32)cc1OCc1ccccc1C(F)(F)F	4.9%	2.95%	1.15%	0.12%	0.57%	4.1%	2.98%	1.27%	0.17%	-2.28%	-4.28%	1.88%	9.07%	3.16%	10.5%	0.2%	6.66%	4.26%	7.88%	1.96%
CS(=O)(=O)Nc1ccc(-c2ccc3c(NC(=O)C4CC4)n[nH]c3c2)cc1	-2.98%	3.5%	5.34%	1.62%	1.36%	3.41%	4.16%	-0.3%	0.91%	0.76%	5.45%	2.53%	5.92%	4.24%	17.5%	4.89%	20.3%	4.73%	9.35%	4.61%
CN1CCN(Cc2ccc(-c3cc4ncnc(Nc5ccc(OCc6cccc(F)c6)c(Cl)c5)c4s3)o2)CC1	-2.57% and -0.01%	6.52% and 11.3%	6.39% and 9.31%	0.62% and 1.36%	1.83% and 3.59%	3.14% and 6.57%	5.4% and 6.56%	2.6%	5.21%	-1.82%	-4.15% and 3.43%	2.21% and 2.71%	7.15% and 8.4%	4.73% and 6.21%	14.3% and 18%	1.3% and 4.75%	14.7% and 17.9%	4.48% and 6.29%	16.1% and 20.9%	3.33% and 5.07%
COc1ccccc1-c1cc(/C=C2\C(=O)Nc3ncc(Br)cc32)cc(Br)c1O	13.5%	6.7%	6.23%	1.92%	2.48%	4.55%	5.35%	0.29%	0.44%	-1.24%	-6.64%	5.22%	22.3%	6.17%	21.9%	5.09%	19.8%	6.3%	20.5%	1.82%
O=C(O[C@H]1CN[C@H](C#Cc2cc3ncnc(Nc4ccc5c(ccn5Cc5cc(F)ccc5F)c4)c3s2)C1)N1CCOCC1	0.81%	9.36%	8.97%	2.13%	2.48%	5.02%	5.53%	-0.09%	-5.06%	-1.93%	-0.57%	1.52%	3.53%	4.04%	8.92%	1.92%	3.98%	3.74%	3.88%	3.97%
Cc1ccc(-c2cc3c(NC(=O)C4CC4)ncnc3o2)cc1	-2.53%	3.85%	5.51%	1.95%	1.97%	3.79%	4.95%	4.59%	-3.05%	4.74%	1.82%	5.52%	18.3%	5.91%	24.2%	3.97%	22.8%	6.11%	23.7%	4.71%
CS(=O)(=O)CCNCc1ccc(-c2ccc3ncnc(Nc4ccc(OCc5cccc(C(F)(F)F)c5)cc4)c3c2)o1	0.42%	8.38%	7.33%	1.38%	3.12%	5.6%	9.88%	4.72%	5.29%	-8.96%	-8.87%	0.33%	2.52%	3.55%	4.29%	-0.21%	1.37%	3.36%	4.5%	1.82%
Fc1cccc(COc2ccc(Nc3ncncc3C#Cc3ccccc3)cc2Cl)c1	0.47%	4.22%	6.2%	1.86%	2.71%	4.76%	5.44%	1.61%	0.61%	1.93%	-8.4%	3.27%	5.06%	3.58%	4.02%	0.94%	5.32%	4.91%	3.96%	4.11%
Cn1c(-c2nonc2N)nc2cnccc21	-1.1%	5.69%	9.42%	1.04%	0.39%	3.23%	2.69%	-1.86%	-0.53%	3.95%	0.39%	2.74%	1.01%	2.83%	2.87%	1.44%	2.81%	2.07%	1.71%	0.03%
CCn1c(-c2nonc2N)nc2cncc(C(=O)NCCNC)c21	-4.29%	6.24%	7.29%	1.98%	2.75%	5.11%	5.12%	3.97%	7.69%	0.36%	-1.02%	3.42%	4.29%	3.77%	6.65%	-0.31%	3.11%	4.53%	5.61%	3.85%
Cc1cc(O)cc(C)c1/C=C/c1cncc(C(N)=O)c1	-0.01%	1.07%	3.22%	0.07%	-0.24%	2.43%	2.79%	9.11%	0.51%	9.09%	10.6%	15.7%	61%	20.4%	70.1%	18.5%	69%	18.7%	67.5%	2.31%
OCCCNc1nccc(-c2c(-c3ccc(F)cc3)nn3cc(C(F)(F)F)ccc23)n1	-0.53%	6.37%	5.57%	2.56%	2.03%	2.17%	3.68%	-4.85%	-5.58%	8.72%	-2.02%	3.05%	3.11%	3.42%	3.33%	2.71%	3%	4.61%	3.52%	1.5%
Fc1ccc(Nc2nccc(-c3c(-c4ccc(C(F)(F)F)cc4)nn4ncccc34)n2)cc1F	-0.83%	4.75%	4.66%	1.92%	2.47%	3.13%	3.25%	-0.66%	-1.33%	0.92%	1.02%	0.93%	3.19%	3.64%	1.04%	2.73%	2.45%	3.28%	-0.3%	3.85%
CCS(=O)(=O)c1ccc(OC)c(Nc2ncc(-c3cccc(C(C)=O)c3)o2)c1	1.58%	8.45%	1.48%	2.47%	1.36%	-0.54%	3.98%	7.26%	8.72%	7.53%	7.27%	15.3%	61.6%	19.3%	67.3%	20.5%	68.5%	30.4%	78%	2.67%
Nc1ncnc2occ(-c3ccc(NC(=O)Nc4cc(C(F)(F)F)ccc4F)cc3)c12	1.08% and -2.02%	3.44% and -1.9%	4.36% and -1.17%	0.88% and -1%	1.23% and -1.68%	2.44% and -2.03%	1.87% and -1.59%	-0.44% and -3.26%	-2.53% and -0.87%	1.24%	0.09% and -8.17%	5.05% and 2.1%	33.4% and 18.4%	24.2% and 11.5%	73.1% and 58.4%	56.4% and 49.1%	84.6% and 76.3%	55.7% and 45.2%	79.1% and 74%	53.6% and 39.2%
NS(=O)(=O)c1cccc(N/C=C2\C(=O)Nc3ccccc32)c1	-1.86%	5.24%	8.78%	1.76%	2.04%	4.81%	4.94%	-8.13%	-8.7%	3.85%	1.64%	5.29%	7.64%	6.01%	8.67%	3.89%	8.75%	5.8%	8.71%	3.14%
CCS(=O)(=O)c1ccc(OC)c(Nc2ncc(-c3cccc(F)c3)o2)c1	-0.44%	9.43%	11.2%	1.97%	2.27%	6%	9.2%	7.29%	9.85%	-7.56%	-6.17%	30.8%	80.4%	40.8%	85.8%	38.6%	85%	41.9%	86.4%	4.78%
